Bioassay records from PubChem.
Many of the other results were omitted from the sample, so hits are more common in it than they were.
HIV RNase H inh-1 = inhibitors of HIV-1 reverse transcriptase RNase H; P04585; inhibition, % at 10 µM; 1.9% of 65,000 active; AID 565; RT-RNase H RNA/DNA duplex cleavage, fluorescence; in the data active means inhibition above about 50%
HIV RNase H inh-2 = confirmation of HIV-1 reverse transcriptase RNase H inhibitors | Recombinant RT RNase H, fluorescent RNA/DNA duplex cleavage | 39% of 1,000 active | inhibition, % at 10 µM | shares compounds with HIV RNase H inh-1 | AID 651; in the data active means inhibition above about 48%; inconclusive means no clear call, values can overlap the other calls
Each line names hits and unclear results; the compound was inactive in the other large screens (follow-up assays come after a bar, where shown).

O=C(NCc1ccco1)c1nc2ccccc2s1	none
C=CCn1c(SCCN2CCOCC2)nc2c1c(=O)[nH]c(=O)n2C	none
COc1ccc(-n2c(COc3ccc(C)cc3)nnc2SCC(N)=O)cc1	none
CCOC(=O)c1sc(=S)n(CC)c1N	none
CCN(C(=O)CSc1nc2cc(C(=O)OC)ccc2c(=O)n1Cc1ccco1)c1cccc(C)c1	none
CN1CCN(Cc2c(O)ccc3occ(C(=O)c4ccccc4)c23)CC1	none
COc1ccc(CCN2C(=O)CC(C(N)=O)SC2=Nc2ccccc2)cc1OC (stereo not given)	none
N#Cc1cc2c(nc1SCC(=O)Nc1sc3c(c1C#N)CCC3)CCCCC2	HIV RNase H inh-1 66.2 | HIV RNase H inh-2 inactive
Cc1cccc2cc3c(N)c(C(=O)N4CCOCC4)sc3nc12	none
Cc1nn(C)c(C)c1NC(=O)CCSc1nc(-c2ccco2)cc(C(F)(F)F)n1	none
CC(=O)N1CCN=C1SCc1ccc(Cl)cc1	none
c1ccc(-c2nnc3sc(-c4csc5c4CCCC5)nn23)cc1	HIV RNase H inh-1 69 | HIV RNase H inh-2 inconclusive
Cc1nc2ccc(Cl)cn2c1P(=S)(N1CCOCC1)N1CCOCC1	none
c1ccc(-c2nc(NCc3cccnc3)c3oc4ccccc4c3n2)cc1	none
CCC(C(=O)NC1CCCC1)N(C(=O)Cn1nnc(-c2ccc(C)o2)n1)c1cnc2ccccc2c1 (stereo not given)	HIV RNase H inh-1 66 | HIV RNase H inh-2 inactive
CCOc1ccccc1NC(=O)N1CCC(NC(=O)c2cccc(C)c2)CC1	HIV RNase H inh-1 76.9 | HIV RNase H inh-2 inactive
Cc1ccc(CNC(=O)Nc2cccs2)cc1	none
CC(NC(=O)c1ccco1)C(c1cccs1)N1CCOCC1 (stereo not given)	none
CCOC(=O)C1=C(C)NC(SCC(=O)OC)=C(C#N)C1c1ccc(C(=O)OC)cc1 (stereo not given)	HIV RNase H inh-1 80.4 | HIV RNase H inh-2 inactive
CN1C(=O)c2ccccc2C(C(=O)O)C1c1cn(C)c2ccccc12 (stereo not given)	none
Cc1ccc(-n2c(=O)cc(NCc3cccnc3)[nH]c2=O)cc1	none
O=C(OCCCCN1C(=O)c2ccccc2C1=O)c1n[nH]c2ccccc12	none
Cc1nn(CCc2nc(-c3ccco3)cs2)c2[nH]c(=O)cc(C(F)(F)F)c12	HIV RNase H inh-1 88 | HIV RNase H inh-2 69
Cc1noc(NS(=O)(=O)c2ccc(NC(=O)CSc3nc4c(cc3C#N)CCCC4)cc2)c1C	none
O=C(NCc1ccco1)c1csc2c1CCCCC2	none
Cc1ccccc1N1C(=O)C(Cl)=C(N2CCN(c3ccccc3)CC2)C1=O	none
CS(=O)(=O)N(CC(=O)NCc1ccncc1)c1cc(Cl)cc(Cl)c1	none
CCC(C(=O)Nc1ccccc1OC)n1c(C(=O)OC)cc2ccsc21 (stereo not given)	none
CCOc1ccc(N2CCCn3c2nc2c3c(=O)n(CCc3ccccc3)c(=O)n2C)cc1	none
COC(=O)c1ccc(OC)c(CSc2nnc(-c3ccc(C)cc3)o2)c1	HIV RNase H inh-1 66 | HIV RNase H inh-2 inactive
O=C1C2C3C=CC(C3)C2C(=O)N1CNc1ccc(O)cc1 (stereo not given)	HIV RNase H inh-1 80 | HIV RNase H inh-2 inactive
O=C(CSc1ccc2nnc(-c3ccccn3)n2n1)NCC1CCCO1 (stereo not given)	none
CCCCC(=O)NC1(C(F)(F)F)C(=O)Nc2c1c(=O)n(C)c(=O)n2C (stereo not given)	none
Cc1ccc(-c2nnc3sc(C4COc5ccccc5O4)nn23)cc1 (stereo not given)	none
COC(=O)CN(c1ccccc1F)S(=O)(=O)c1ccccc1	none
O=C(CN1C(=O)c2cccc3cccc1c23)Nc1cccnc1	none
O=C(NCC(=O)N(CC1CCCO1)C(C(=O)NC1CCCC1)c1ccc(F)cc1)c1ccco1 (stereo not given)	none
O=C(c1cc(Cl)ccc1Cl)N1CCOCC1	none
CCN1CCN(C(=O)c2ccc3c(=O)n(CCC4=CCCCC4)c(=O)[nH]c3c2)CC1	none
O=C(OC(C(=O)NCC1CCCO1)c1ccc(F)cc1)c1ccco1 (stereo not given)	none
Cc1ccc(-c2nnc(SCC(=O)Nc3ccc(S(=O)(=O)N4CCCCCC4)cc3)o2)cc1	HIV RNase H inh-1 65 | HIV RNase H inh-2 inconclusive
O=S(=O)(NC(=NC1CCCC1)C(F)(F)F)c1ccccc1	none
COCCn1c(SCC(=O)Nc2ccccc2)nc2c1c(=O)[nH]c(=O)n2C	none
O=C(CSc1ncn(-c2ccccc2)n1)Nc1ccc2c(c1)OCCO2	none
C1CNCCNCCCNCCNC1	none
CCN1C(=C2C(=O)c3ccccc3C2=O)C=Cc2ccccc21	none
CCOCCCn1c(=S)[nH]c2cc3c(cc2c1=O)OCO3	none
N#Cc1c2c(nc(N)c1-c1ccccc1)CCCCC2	none
COC(=O)c1sc(NC(=O)CSc2nnnn2-c2ccc(C)cc2C)nc1C	HIV RNase H inh-1 64 | HIV RNase H inh-2 inactive
Cc1nn(Cc2ccccc2)c(C)c1NC(=O)CSc1nc2sc3c(c2c(=O)n1C)CCC3	none
C=CCn1c(SCc2ccccc2C#N)nnc1-c1ccccc1O	none
CC1NC(=O)N(C)C2NC(=O)N(C)C(c3ccccc3)C12 (stereo not given)	none
COc1cccc(NC(=O)CSCc2n[nH]c(=O)[nH]2)c1	none
COC(=O)CN(c1ccccn1)S(=O)(=O)c1ccccc1	HIV RNase H inh-1 73 | HIV RNase H inh-2 inactive
CC(C)C(=O)N1CCC(CN=Cc2c(O)n(C3CCCCC3)c(=O)n(C3CCCCC3)c2=O)CC1	none
CCc1ccc(NC(=O)CSc2nc3cc(C(=O)OC)ccc3c(=O)n2Cc2ccco2)cc1	HIV RNase H inh-1 59 | HIV RNase H inh-2 57
COc1cccc(-n2nnc3c(=O)n(CC(=O)N4CCC(Cc5ccccc5)CC4)cnc32)c1	none
COC(=O)C1Sc2[nH]c(=O)sc2C(c2ccc(Cl)cc2)C1C(=O)OC (stereo not given)	none
CS(=O)(=O)N(CC(=O)N1CCCCCC1)c1ccc(Br)cc1	none
COc1ccc(/C(O)=C2\C(=O)C(=O)N(c3cc(C)on3)C2c2cccc(OC)c2OC)cc1C (stereo not given)	none
CCOC(=O)c1cnc(SCC(=O)Nc2cc(OC)cc(OC)c2)nc1N	none
CCCCn1c(CN2C(=O)c3ccccc3C2=O)nc2ccccc2c1=O	HIV RNase H inh-1 90.0 | HIV RNase H inh-2 54.3
COc1ccccc1C1/C(=C(\O)c2c(C)nc3c(C)cccn23)C(=O)C(=O)N1CCCN(C)C (stereo not given)	none
COc1ccc(CCNC(=O)c2ccc3c(=O)n(Cc4ccco4)c(=S)[nH]c3c2)cc1OC	none
COc1ccc(N(C(=O)COc2ccccc2)C2C=CS(=O)(=O)C2)cc1 (stereo not given)	none
Cc1c(Cc2ccccc2)sc(N)c1C(N)=O	HIV RNase H inh-1 81.7 | HIV RNase H inh-2 inconclusive
O=C1CCCC(O)=C1C(C#Cc1ccccc1)C1=C(O)CCCC1=O	HIV RNase H inh-1 83 | HIV RNase H inh-2 78
O=C(CSc1ccc(Cl)cc1)N1CCOCC1	none
Cc1oc(-c2ccc(Cl)cc2)cc1-c1nn2c(-c3ccco3)nnc2s1	none
O=C(OCc1nnc(-c2ccccc2)o1)C1CCN(S(=O)(=O)c2cccs2)CC1	none
O=c1cc(CSc2nnc(COc3ccccc3Cl)o2)nc2sccn12	none
CCCCSc1nnc2n(CCc3ccccc3)c(=O)c3c4c(sc3n12)COC(C)(C)C4	none
O=c1[nH]c(SCc2cccc(Cl)c2)nc2c1CCCC2	none
COc1ccc(Cc2nc(-c3cccs3)no2)cc1OC	HIV RNase H inh-1 72 | HIV RNase H inh-2 inactive
Cc1cc(C)n2nc(SCC#N)nc2n1	none
CC(=O)C1=C(C)N=c2s/c(=C/c3ccc4c(c3)OCO4)c(=O)n2C1c1ccc(N(C)C)cc1 (stereo not given)	none
CCOc1ccccc1N1CCN(c2nc(N)c(C#N)c(CC#N)c2C#N)CC1	none
